# Hits are enriched below; roughly 7.2% of the tested compounds scored in any of these assays.
# SNCA expr inhib = reduces expression of the alpha-synuclein gene; HEK-293 SNCA-luciferase knock-in, luminescence, 24 h; Potency, µM (doses to about 57.2 µM), most hits filed as inhibitors; 140,000 tested, 0.17% active; AID 1671194; note: nearly all actives have a fitted effect of over 45% in size
# SNCA viab count = reduces viability of HEK-293 SNCA reporter cells | AID 1671193 | Potency, µM (top dose mostly 57.1 µM), usual class: cytotoxic | HEK-293-SNCA-luc viability, GF-AFC fluorescence, 24 h | 150,000 tested, 0.12% active; note: nearly all actives have a fitted effect of over 30% in size
#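 Cytotoxicity counterscreen: after 24 h compound treatment of genome-edited SNCA-luciferase HEK-293 cells, live-cell protease substrate GF-AFC read by fluorescence after 30 min; activity scaled between DMSO (0%) and medium-only (-100%), curves Hill-fitted.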
# FLuc inh = blocks purified firefly luciferase enzyme activity | P08659 | purified P. pyralis luciferase, luminescence, biochemical | Potency, µM (titrated, usually from 115 µM), usual class: inhibitors | 76,000 tested, 2.5% active | AID 1347043; note: nearly all actives have a fitted effect of over 65% in size
#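 Purified P. pyralis luciferase (10nM final) in 50mM Tris acetate pH 7.5, 10mM Mg acetate, 0.01% Tween-20, 0.05% BSA with 10uM D-luciferin and 10uM ATP. Compounds titrated qHTS. Luminescence imaged on CCD.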
# HEK cytotox = cytotoxic compounds in HEK 293 cells; HEK 293 viability, ATP luminescence (CellTiter-Glo), 48-72 h; Potency, µM (doses to about 115 µM), most hits filed as inhibitors; 94,000 tested, 6.6% active; note: nearly all actives have a fitted effect of over 60% in size
#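 HEK 293 seeded at 250 cells/well receive compound via pintool. After 48 or 72 hr at 37 degree Celsius, 5% CO2 and 95% humidity, CellTiter-Glo is dispensed and luminescence read following 10 min at room temperature.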
# NPR1 antag = blocks ANP-stimulated signaling of human Npr1 receptor | P16066 | HEK293 hNpr1 GloSensor cGMP, ANP-stimulated luminescence | Potency, µM (doses to about 46.3 µM), most hits filed as inhibitors | 76,000 tested, 1.6% active | AID 1347048; calls by dose curve; note: nearly all actives have a fitted effect of over 60% in size
# Target sequence (P16066 whole entry, looked up): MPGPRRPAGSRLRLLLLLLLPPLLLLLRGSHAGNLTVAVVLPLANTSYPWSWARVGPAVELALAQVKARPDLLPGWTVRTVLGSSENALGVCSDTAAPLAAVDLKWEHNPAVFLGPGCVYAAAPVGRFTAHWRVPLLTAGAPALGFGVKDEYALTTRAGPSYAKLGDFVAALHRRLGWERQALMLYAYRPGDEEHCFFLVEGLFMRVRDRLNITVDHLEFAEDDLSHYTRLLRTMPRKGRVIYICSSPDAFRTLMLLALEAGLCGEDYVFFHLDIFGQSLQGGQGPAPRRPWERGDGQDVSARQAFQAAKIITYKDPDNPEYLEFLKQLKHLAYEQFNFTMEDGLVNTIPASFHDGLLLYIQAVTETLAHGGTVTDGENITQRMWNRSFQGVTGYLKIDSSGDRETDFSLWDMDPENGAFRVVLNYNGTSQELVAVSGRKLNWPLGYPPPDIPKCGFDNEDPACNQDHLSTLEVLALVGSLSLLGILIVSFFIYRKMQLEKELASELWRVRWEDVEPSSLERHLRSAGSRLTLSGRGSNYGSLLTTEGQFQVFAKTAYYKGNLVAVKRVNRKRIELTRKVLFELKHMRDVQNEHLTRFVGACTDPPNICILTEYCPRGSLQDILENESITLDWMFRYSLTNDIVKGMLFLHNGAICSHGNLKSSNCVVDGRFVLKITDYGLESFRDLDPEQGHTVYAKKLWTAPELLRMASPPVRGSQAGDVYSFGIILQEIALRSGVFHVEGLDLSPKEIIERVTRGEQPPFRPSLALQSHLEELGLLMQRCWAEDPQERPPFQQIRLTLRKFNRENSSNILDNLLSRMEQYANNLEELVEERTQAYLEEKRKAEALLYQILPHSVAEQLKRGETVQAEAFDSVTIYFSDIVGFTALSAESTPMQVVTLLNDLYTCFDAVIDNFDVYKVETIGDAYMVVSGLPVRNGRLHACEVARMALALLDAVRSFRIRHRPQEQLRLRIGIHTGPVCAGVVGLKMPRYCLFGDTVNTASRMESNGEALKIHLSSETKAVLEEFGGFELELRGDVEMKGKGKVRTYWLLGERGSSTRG
#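 HEK293 cells stably expressing human Npr1 and cGMP GloSensor pGS-40F, loaded 2 h with 2% GloSensor reagent, given compound 30 min at room temperature. Luminescence read before and 20 min after 0.1 nM hNppA.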
# NIH3T3 tox = NIH 3T3 cell cytotoxicity; NIH 3T3 viability, CellTiter-Glo ATP luminescence, 48-72 h; Potency, µM (titrated, usually from 96.7 µM), usual class: inhibitors; 94,000 tested, 4.3% active; AID 1345082; note: nearly all actives have a fitted effect of over 55% in size
#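 Mouse fibroblast NIH 3T3 cells, 400 per well, received compound via pintool and were incubated for 48 or 72 hr prior to CellTiter-Glo ATP luminescence measurement.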
# A number is an active result; i = inactive; ? = inconclusive; nt = no result shown; ! = not active in a repeat; [ ] = dose if it differs, or a comment. Unless noted, calls come from the whole dose curve; as a rule, active = well fitted curve in the direction sought with a large enough effect; inconclusive = small, poorly fitted or top-dose-only effect, or another doubt; inactive = no such curve, though single readings can be large; an effect the other way counts as inactive or inconclusive.
SMILES,SNCA expr inhib,SNCA viab count,FLuc inh,HEK cytotox,NPR1 antag,NIH3T3 tox
CCOc1ccccc1NC(=O)N1CCCC(c2noc(COc3ccccc3)n2)C1 (configuration not stated),i,i[12.5 µM],i,?,i,?
Cn1ncc2c(C(=O)NCc3ccc(C(F)(F)F)cc3)cc(-c3cccc(F)c3)nc21,nt,nt,nt,?,nt,44.7µM
COc1ccc(-c2cc3c(ccn3C)c(C(=O)NCc3cccnc3)n2)cc1,i,i,?,112µM,i,?
Cc1ccc(C)c(CN2C(=O)NC3(CCN(C(=O)c4ccccn4)CC3)C2=O)c1,?,i,i,i,i,i
CC(C)C[C@@H](NC(=O)C1=C[C@@H](NC(=O)c2ccco2)[C@@H](O)[C@H](O)C1)C(N)=O,i,i,i,i,i,i
O=[S+]([O-])(c1cccc(C(F)(F)F)c1)N1CCN(Cc2ccccc2-c2cccnc2)CC1,?,i[12.5 µM],nt,?,nt,35µM
Cc1noc(C)c1S(=O)(=O)N(C)C1CCc2nn(CC3CC3)c(=O)n2CC1 (configuration not stated),i,i,i,i,i,i
Cc1nc(CN2C[C@H](C(=O)Nc3ccc(F)cc3)C[C@@H]2c2ccc(F)cc2)cs1,i,i,i,100µM,i,100µM
O=c1n(-c2ccc(F)cc2F)nc2n1CCN(Cc1ccccc1)C2,i,i,?,3.2µM,i,6.3µM
COc1ccc2nc([C@H]3CCN(Cc4cccnc4)C3)[nH]c2c1,i,i,71µM,i,i,i
CN(C)C(=O)c1cccc2c1CCN2C(=O)C1CC1,i,i,i,i,i,i
Fc1ccccc1-c1n[nH]c2c1CN(Cc1cccn1-c1nccs1)CC2,i,i,i,?,i,i
CCCc1nnc(NC(=O)c2nc(S(=O)(=O)Cc3ccc(C)cc3)ncc2Cl)s1,5µM,28µM,nt,nt,nt,nt
Cc1nc(CCC(=O)NCc2cc(Cl)cc3c(C)c(-c4ccccc4)[nH]c23)n[nH]1,i,i,32µM,?,i,?
CC(=O)Nc1ccc(-c2ccc(=O)n3c2[C@@H]2C[C@@H](CN(C(=O)COc4ccccc4)C2)C3)cc1,i,i,i,40µM,i,i
Cn1ncc2c(C(=O)NCc3ccccc3)cc(-c3cccnc3)nc21,i,i,nt,39.8µM,nt,?
Cc1nnc(-c2cc(-c3cccc(O)c3)ccn2)n1CCc1ccccc1,?,i,i,?,i,100µM
O=C1CO[C@H]2CCN(Cc3ccc4c(c3)CCO4)CC[C@@H]2N1Cc1ccccc1,i,i,i,?,i,100µM
CC(C)=CCc1cc(O[C@@H]2O[C@H](CO[C@@H]3OC[C@](O)(CO)[C@H]3O)[C@@H](O)[C@H](O)[C@H]2O)ccc1O,nt,i,nt,nt,nt,nt
O=C(COc1ccccc1)N1CC(CNc2cccnc2)C2(C1)CN(c1ccccc1)C2 (configuration not stated),i,?,i,71µM,i,?
COc1ccccc1CN1Cc2cc(NC(=O)c3ccc(C#N)cc3)ccc2OC(C)C1=O (configuration not stated),i,i,i,?,i,?
CCCC(C)C(=O)N1CCn2nc(C(=O)Nc3ccccc3)cc2C1 (configuration not stated),i,i,i,35µM,i,i
Cn1ncc2c(C(=O)NCc3ccc(C(F)(F)F)cc3)cc(-c3ccccc3F)nc21,nt,nt,nt,31.6µM,nt,?
COC(=O)c1ccc2nc(C[C@@H]3C[C@@H](C(C)C)[C@H](CNC(=O)CCCC(=O)O)C=C3C)[nH]c2c1,i,i,i,?,i,i
COc1ccc(CN2CCC3(CC(c4cccc(C(F)(F)F)c4)=NO3)C2)cc1 (configuration not stated),i,i,nt,?,nt,?
SMILES,SNCA expr inhib,SNCA viab count,FLuc inh,HEK cytotox,NPR1 antag,NIH3T3 tox
Cc1ccsc1CN1CCC(Oc2cc(Cl)ccc2C(=O)N2CCCCC2)CC1,i,i,i,45µM,i,?
CCC(CC)n1c(=O)n(Cc2cc(C(C)C)no2)c2cc(C(=O)O)cnc21,i,i,i,i,i,79µM
COc1ccc2nc3n(c2c1)[C@@H](CNCc1ccccc1)COC3,i,i,i,?,?,?
CC1(C(=O)NCc2cnccn2)CCc2cnc(NCc3ccccc3)nc21 (configuration not stated),?,i,i,i,i,50µM
CC1=C[C@@H](CNCc2ccccc2)[C@H](C(C)C)C[C@H]1Cc1nc2c(C)cccc2[nH]1,?,35.5µM,i,25.1µM,?,28.2µM
N#Cc1ccc(C(=O)Nc2cc3nn(-c4ccccc4)nc3cc2Cl)c(F)c1,i,i,nt,nt,nt,nt
CCCCc1cc(C[C@H]2CNCC[C@H]2CC(=O)NCc2ccc(F)cc2)no1,i,i,i,?,?,?
COc1ccc(C2=NC(c3ccccc3)=Nc3ccc(C)cc3N2)cc1,i,i,nt,nt,nt,nt
COc1ccc(Nc2cc3c(cn2)CN(CCc2ccccc2)CCN3)cc1OC,i,?,i,50.1µM,i,25.1µM
O=C1Cc2c(-c3cccc(C(F)(F)F)c3)n[nH]c2CN1CCc1ccncc1,i,i,i,89µM,i,?
O=S(=O)(c1cccs1)N1CCCCC1c1nc(CCOCC2CC2)no1 (configuration not stated),i,i,i,?,i,i
COc1ccc2nc(C[C@@H]3C[C@@H](C(C)C)[C@H](CNC4CCCCC4)C=C3C)[nH]c2c1,i,?,i,28.2µM,i,22.4µM
COC(=O)c1ccc2nc(C[C@@H]3C[C@@H](C(C)C)[C@H](CNC(=O)CN(C)C)C=C3C)[nH]c2c1,i,i,i,35.5µM,i,?
O=C(NC1CCc2ccccc21)C1CCN(C(=O)c2ncn3c2COC(c2ccccc2)C3)CC1 (configuration not stated),i,i,40µM,i,i,i
COCCN(CCOC)C(=O)[C@@H](C)C1CC[C@@]2(C)CC[C@H](NC(=O)COC)[C@@H](C)[C@@H]2[C@H]1O (some centres not stated),i,i,i,i,i,i
O=C(NCc1ccc(F)cc1)c1cnc2n1CCN(CCc1ccccc1)CC2,?,i,i,?,i,?
O=C(NC[C@H]1Cn2cc(-c3ccccc3)nc2CO1)c1ccc2c(c1)OCO2,i,i,?,?,i,?
COc1cccc(-c2ccc(CN3CCCC(NC(=O)c4ccccc4Cl)C3)cc2)c1 (configuration not stated),i,i,nt,20µM,nt,28.2µM
Cn1c(CNC(=O)CN2C(=O)C3(CCCCC3)C2c2ccccc2)nc2ccccc21 (configuration not stated),i,i,nt,?,nt,?
OCC1(CN2CCCC2)CCN(Cc2ccc(Cl)c(F)c2)CC1,i,i,i,?,i,?
CC1(C(=O)NCCc2ccccn2)CCc2cnc(NCc3ccccc3)nc21 (configuration not stated),?,i,i,i,i,40µM
COc1cccc(CCC2CCCN(C(=O)c3ccsc3)C2)c1 (configuration not stated),i,i,i,?,i,?

# Bioassay records: PubChem, National Center for Advancing Translational Sciences (NCATS)
